# Assay outcomes deposited in PubChem BioAssay by National Center for Advancing Translational Sciences (NCATS).
# A selection: hits, their analogues and other compounds. The true share with any hit is near 4.6%.
# D1 potentiator – enhances dopamine response at the human D1 receptor. P21728. HEK293 TREx D1 cells, calcium flux, dopamine EC20 potentiation. potentiation, % at 10 µM. 360,000 compounds, 0.036% hits; in the data active means potentiation above about 30%; further: 0% is about no effect
# D1 agonist – human D1 receptor agonism | AID 504660 | activation, % at 2 µM | HEK293 T-REx D1 cells, calcium flux, agonist mode | 360,000 compounds, 1% hits; further: 0% is about no effect
#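 Inducible HEK293 T-REx D1 cells, force-coupled to calcium signalling, were plated at 4000 cells/well with tetracycline and held overnight at 30 C. After no-wash calcium dye loading, compound-evoked calcium rise over 180 s flagged agonists.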
# D1 antagonist – antagonists of human D1 dopamine receptor; HEK293 TREx D1 cells, calcium flux, dopamine EC80; stronger effect = lower value; AID 504652; activity change, negative = inhibition, % at 10 µM; 360,000 compounds, 3.2% hits; P21728; in the data active means activity change below about -30%; further: on the % scale 0 is the no-effect control and ±100 the full control effect
#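 Kinetic fluorescence of a calcium dye serves as the read-out. D1-expressing Hek293 Trex cells, induced overnight at 30 C, are exposed to compound for 180 s before an EC80 dopamine addition, then read 180 s further.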
# TRHR PAM – TRH receptor (human) allosteric enhancement; P34981; TRHR cells, fluo-8 calcium fluorescence, EC20 TRH enhancement; enhancement, % at 2 µM; 360,000 compounds, 0.66% hits; in the data active means enhancement above about 30%; further: 0% is about no effect
# Target sequence (P34981 whole entry, looked up): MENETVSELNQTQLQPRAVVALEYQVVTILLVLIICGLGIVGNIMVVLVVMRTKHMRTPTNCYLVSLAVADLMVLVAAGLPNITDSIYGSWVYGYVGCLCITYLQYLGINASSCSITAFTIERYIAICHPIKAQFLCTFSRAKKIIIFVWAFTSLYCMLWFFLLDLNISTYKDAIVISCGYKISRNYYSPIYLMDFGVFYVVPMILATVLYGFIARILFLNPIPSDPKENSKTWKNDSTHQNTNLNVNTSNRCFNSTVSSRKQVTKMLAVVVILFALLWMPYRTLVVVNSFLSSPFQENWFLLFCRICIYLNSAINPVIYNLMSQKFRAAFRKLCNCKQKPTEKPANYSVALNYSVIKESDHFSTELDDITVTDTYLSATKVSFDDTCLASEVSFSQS
#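 TRHR-expressing cells loaded with fluo-8 calcium dye were read kinetically (ex 480/em 530) during compound addition, then stimulated with an EC20 of TRH (10 nM final). Enhancement of the Gq-mediated intracellular calcium response was scored.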
# TRHR ag – TRH receptor (human) agonism; TRHR cells, calcium flux fluo-8, FDSS agonist mode; activation, % at 2 µM; 360,000 compounds, 0.18% hits; further: 0% is about no effect
#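 TRHR-expressing cells, plated overnight in medium with 10% serum, were loaded with fluo-8 calcium dye at room temperature. After a 10 s baseline, library compound was pin-added and calcium release was recorded kinetically (ex 480/em 530) as agonist response.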
# The depositor's hits bear a star; · = no result shown. Unless noted, no stated cut-off is given here; in the data, active means activation above about 30%; inactive means the rest.
SMILES,D1 potentiator,D1 agonist,D1 antagonist,TRHR PAM,TRHR ag
COc1cccc(-n2c(SCC(=O)Nc3sc4c(c3C(N)=O)CCC4)nc3ccccc3c2=O)c1,6.0,3.7,3.4,-6.8,0.3
CCCCCCN1C=CC=C/C1=C\C=C(C#N)C#N,6.8,63.7*,-7.2,-3.4,27.9
CC(=O)c1ccc(NC(=O)C(C)Sc2n[nH]c(-c3cccnc3)n2)cc1 (stereo unspecified),·,-0.5,4.1,7.1,-0.4
Cc1occc1C(=O)Nc1c(F)c(F)c(F)c(F)c1F,11.0,3.6,1.4,14.6,-0.5
Cc1ccc2oc(-c3cc(NC(=O)c4oc5ccccc5c4C)ccc3Cl)nc2c1,-0.9,7.4,4.9,-3.4,0.1
O=C1N[C@H](Cc2ccccc2)CO1,-6.8,1.9,-26.4,-0.4,-0.3
COc1ccc(C2CC3(CC(C)(C)NC(SC)=N3)Oc3cc(O)cc(C)c32)cc1 (stereo unspecified),2.8,262.7*,72.5,7.2,-0.1
O=C(NCc1ccccc1)C1CCN(c2ncnc3c2nc2n3CCCCC2)CC1,-2.9,-0.5,-32.6*,3.7,-0.4
CCCCC1(Cc2cccc([N+](=O)[O-])c2)C(=O)N(c2ccccc2)N(c2ccccc2)C1=O,-7.3,4.8,-9.7,-2.7,-0.2
COc1ccc(NC(=O)c2cc(S(=O)(=O)N3CCS(=O)(=O)CC3)ccc2Cl)cc1,1.5,0.8,2.7,19.9,-0.2
Cn1c(NC(=O)c2cc(-c3ccc4c(c3)OCO4)nc3ccccc23)cc(=O)n(C)c1=O,1.0,3.5,-30.5*,14.3,-0.1
COc1ccc(C2NC(=O)C(C#N)=C(S)N2c2cccc(C)c2)cc1OC (stereo unspecified),-3.9,1.1,-61.4*,7.9,-0.7
COc1cccc(N2CCN(C(=O)c3cnn(-c4ccccc4Cl)c3C3CCN(C(=O)OC(C)(C)C)CC3)CC2)c1,-4.6,0.6,-48.7*,-5.7,-0.2
CC(C)Oc1ccc(CCC(=O)NNC(=S)Nc2ccccc2)cc1,-1.9,8.6,-31.5*,-2.0,-0.7
CCOC(=O)c1c(C)[nH]c(C)c1S(=O)(=O)N1CCC(C(=O)NCc2ccc(C)cc2)CC1,-2.2,0.0,-20.6,10.1,0.0
O=C(COC(=O)c1cccc(O)c1)NC(=O)Cc1ccccc1,-5.4,32.6*,-2.3,3.8,5.3
CCc1ccccc1-n1nnnc1SCC(=O)Nc1cc(C)on1,-0.7,-0.7,-2.0,8.2,-0.7
CCCN(CCC)CC(O)Cn1cc(/C=C/C(=O)c2ccc(C)cc2)c2ccccc21 (stereo unspecified),2.5,133.5*,-42.3*,5.4,8.1
CN1C(=O)N(C)C2(c3ccccc3)Nn3c(s/c(=C/c4ccccc4F)c3=O)=NC12c1ccccc1 (stereo unspecified),-4.3,-2.6,-7.8,2.1,0.8
C/C(CC(=O)Nc1cc(C)ccn1)=N\NC(=O)C(=O)NC(C)C,4.3,1.2,-5.7,-2.5,-0.1
COc1ccc(Br)c2c1-c1nc(NC(=O)c3ccccc3F)sc1C2,1.9,1.3,22.5,6.3,0.6
COc1ccc(C(=O)/C=C/c2cn(CC(O)CN(CC(C)C)CC(C)C)c3ccccc23)cc1 (stereo unspecified),-1.4,12.5,8.2,3.9,3.0
CC(=O)Nc1ccc(Sc2ncccc2C(=O)Nc2ccc(OC(F)(F)F)cc2)cn1,18.6,115.3*,-60.0*,4.4,0.2
CC1CCN(S(=O)(=O)c2ccc3c(c2)oc(=O)n3CC(=O)N2CCc3ccccc3C2)CC1,·,0.4,-64.7*,-3.6,0.0
CCOC(=O)c1c(C)[nH]c(C(=O)CN(C)CC(=O)Nc2ccccc2Cl)c1C,-10.8,4.8,-41.0*,-3.5,-0.2
SMILES,D1 potentiator,D1 agonist,D1 antagonist,TRHR PAM,TRHR ag
Cc1ccccc1C(=O)Nc1ccc(C(=O)N/N=C/c2ccc(O)cc2)cc1,-9.1,-0.5,0.0,6.9,0.0
CC1CN(C(=O)CSc2nnc(-c3cccs3)n2N)CC(C)O1 (stereo unspecified),8.1,2.4,-34.3*,-6.7,0.2
O=C(O)CSc1nc2ccc(NC(=O)COc3ccc(Cl)cc3)cc2s1,-0.8,-1.5,-24.0,-2.6,1.3
Cc1cccnc1NC(=O)CNC(=O)C1CCCCC1,-5.8,0.1,-4.5,-3.7,0.4
Cc1ccc(OCC(O)Cn2c(=N)n(Cc3ccccc3)c3ccccc32)cc1 (stereo unspecified),-4.6,9.9,-5.3,7.7,0.6
Cc1ccc(S(=O)(=O)N2CCCCC2)cc1NC(=O)c1ccc(Cl)nc1,-0.8,-0.9,6.1,-6.0,0.9
O=C(NCc1ccccn1)C(=O)C1C(=O)Nc2ccccc21 (stereo unspecified),-0.4,2.5,-1.2,6.6,0.9
Cc1n[nH]c(=S)n1/N=C/c1cccc(OCc2ccccc2)c1,10.7,2.4,23.5,10.4,-0.6
Cc1ccc(/C=C2\Oc3cc(OC(=O)N4CCOCC4)ccc3C2=O)cc1,-6.2,0.3,-24.6,-6.8,0.5
CC(C)Oc1ccccc1NC(=O)CSc1nc2ccccc2c(=O)n1C,-7.5,4.9,-0.9,2.6,-0.9
O=C(Nc1nnc(SCCN2CCOCC2)s1)C1CC(=O)N(c2ccccc2)C1 (stereo unspecified),20.2,4.8,9.1,-1.6,0.2
C[C@H](CCC(=O)NCC(=O)O)[C@H]1CC[C@H]2C3[C@H](O)C[C@@H]4C[C@H](O)CC[C@]4(C)[C@H]3C[C@H](O)[C@]12C (stereo partly specified),-2.0,0.0,3.6,1.2,0.7
O=C(CCC(=O)N1CCOc2ccc(Cl)cc21)NCCCN1CCN(c2ccccc2F)CC1,-22.3,8.7,-42.0*,-1.3,0.1
COc1ccccc1C1CC(c2cccc(NS(C)(=O)=O)c2)=NN1S(=O)(=O)c1ccccc1 (stereo unspecified),-3.9,9.4,-3.8,30.7*,0.5
O=C(Nc1c2c(nn1-c1ccc(F)cc1)CS(=O)C2)c1ccc2c(c1)OCO2 (stereo unspecified),-5.2,1.6,13.8,0.4,0.5
OC(CNC1CCCCC1)COCCOc1ccc(Br)cc1 (stereo unspecified),-1.5,48.1*,-30.2*,-1.2,0.4
CCOC(=O)c1sc(NC(=O)c2cccc(S(=O)(=O)N3CCN(C)CC3)c2)cc1C,-4.7,14.8,-35.4*,-0.7,-1.1
COc1ccc(C(=O)NCCCn2ccnc2)cc1,4.0,2.2,2.8,17.1,-0.4
COc1ccc(-n2c(O)c(/C=N/NS(=O)(=O)c3cc(C)ccc3C)c3ccccc3c2=O)cc1OC,-3.0,69.2*,-4.2,7.8,71.7*
Cc1cc(C(=O)N2CCCC(N3CCN(c4cccc(Cl)c4)CC3)C2)n(C)n1 (stereo unspecified),-4.1,6.1,14.8,-0.2,0.0
Cc1c(/C=N/Nc2ccc(F)cc2)c(O)n(C)c(=O)c1C#N,-3.1,3.5,-14.3,7.7,1.7
CCOC(=O)c1ccc(NC(=O)CN2CCN(C(=O)c3ccco3)CC2)cc1,-6.0,6.8,10.0,-0.2,0.3
CCOCCCNC(=O)c1ccccc1NC(=O)C1=C(C)OCCS1,7.0,-0.3,6.6,2.9,-1.2
COc1ccccc1NC(=O)CSc1n[nH]c(Cc2ccccc2)n1,-3.1,5.7,-18.2,-8.8,-0.4
CCOC(=O)Cn1cc(/C=C(/C#N)C(=O)NC(C)C)c2ccccc21,-9.3,-0.1,-33.4*,-4.1,-0.9
COc1cc(NC(=O)c2ccc(C)cc2)ccc1NC(=O)c1cc2ccccc2o1,-6.3,4.4,3.7,-3.6,-0.7
COc1cc(NC(=O)Cc2c(C(=O)O)n(C)c3ccccc23)cc(OC)c1OC,-9.7,0.9,-105.6*,-4.9,0.2
CC1(c2ccc(Cl)cc2)NC(=O)N(CC(=O)N2CCc3ccccc3C2)C1=O (stereo unspecified),0.9,31.8*,27.8,5.1,3.5
